An excerpt weighted towards active compounds, which were near 3.6% of everything screened.
Epigenetic reg: Quantitative High-Throughput Screen for Regulators of Epigenetic Control. actives 0.2% (n = 280,000). Potency, µM (titrated, usually from 53.9 µM), for inactives: at the highest dose GFP activation, actives largely listed as activators. murine LDR cells, GFP reporter derepression, 30 h; also: % of control where 0% means no effect; nearly all actives have a fitted effect of over 60% in size
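In this reporter-derepression format, murine cells bearing a silenced integrated CMV-GFP locus incubate with test compound (30 h, 37 C), then are washed and imaged; fluorescent objects of 20–120 um count as induced cells.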
KAT2A inh: qHTS Assay for Inhibitors of GCN5L2. Histone acetyltransferase KAT2A (Homo sapiens), Q92830. GCN5L2 HAT assay, ThioGlo1 CoA-SH fluorescence. Potency, µM (doses to about 58.9 µM), inactives show at the top dose activity change, negative = inhibition, most hits filed as inhibitors. actives 0.21% (n = 390,000). AID 504327, 2011; also: % is scaled to controls: 0 for no effect and ±100 for the full control effect
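Preincubate 20nM GCN5L2 with compound 15 min, RT → add 50uM ThioGlo1 + 75uM H3(1-25) + 70uM acetyl-CoA → read fluorescence 0 and 20 min. Primary qHTS; fluorescent artifacts likely.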
NPSR antagonist: qHTS Assay for Antagonists of the Neuropeptide S Receptor: cAMP Signal Transduction; CHO-NPSR cells, cAMP TR-FRET, antagonist mode; Potency, µM (doses to about 38.3 µM), inactives show at the highest dose activity change, negative = inhibition, hits mostly inhibitors; actives 1% (n = 220,000); AID 1461, 2008; Q6W5P4; also: % is scaled to controls: 0 for no effect and ±100 for the full control effect; nearly all actives have a fitted effect of over 50% in size
Target sequence (Q6W5P4 whole entry, looked up): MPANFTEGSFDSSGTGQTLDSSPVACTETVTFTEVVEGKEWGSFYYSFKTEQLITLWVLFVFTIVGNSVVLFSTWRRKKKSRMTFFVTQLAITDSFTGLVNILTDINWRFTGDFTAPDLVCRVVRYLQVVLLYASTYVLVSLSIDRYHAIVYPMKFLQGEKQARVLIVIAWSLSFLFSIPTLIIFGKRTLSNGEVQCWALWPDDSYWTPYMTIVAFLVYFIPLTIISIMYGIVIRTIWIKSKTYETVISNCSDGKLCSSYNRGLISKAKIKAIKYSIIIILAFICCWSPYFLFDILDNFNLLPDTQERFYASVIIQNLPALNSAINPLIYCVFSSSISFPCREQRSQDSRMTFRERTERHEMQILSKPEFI
Sfp inh: qHTS Assay for Inhibitors of Bacillus subtilis Sfp phosphopantetheinyl transferase (PPTase); 4'-phosphopantetheinyl transferase ffp (Bacillus subtilis), Q9F4F7; Biochemical Sfp PPTase activity, qHTS; Potency, µM, inactives show largest response in the series, negative = inhibition, actives largely listed as inhibitors; actives 3.5% (n = 310,000); AID 1490, 2009;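 also: the enzyme is Sfp with the accession as filed and its product quenches rhodamine fluorescence; 0% = enzyme reaction without inhibitor and -100% = no enzyme wells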
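After 15 min at room temperature with compound, 15 nM Sfp received 5 uM rhodamine-CoA plus 12.5 uM BHQ-2-ybbR (50 mM Hepes pH 7.6, 10 mM MgCl2). Rate came from the fluorescence difference over 30 min, ex 525/em 598 nm.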
KDM4E inh: qHTS Assay for Inhibitors of Human Jumonji Domain Containing 2E (JMJD2E) | Lysine-specific demethylase 4E (Homo sapiens), B2RXH2 | JMJD2E catalytic domain, FDH-coupled NADH fluorescence (FDH is formaldehyde dehydrogenase) | Potency, µM (titrated, usually from 57.1 µM), for the others: at the highest dose activity change, negative = inhibition, most hits filed as inhibitors | actives 1.6% (n = 230,000) | AID 2147, 2009; active = well fitted inhibition curve with a large enough effect, not every such curve was filed as active; inconclusive = small, poorly fitted or top-dose-only effect, or another doubt; inactive = no such curve, though single readings can be large or run the other way;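 also: 0% = wells with enzyme and -100% = buffer wells without enzyme; nearly all actives have a fitted effect of over 50% in size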
IMPase Li inh: qHTS Assay for Identifying the Cell-Membrane Permeable IMPase Inhibitors: Potentiation with Lithium. actives 0.35% (n = 210,000). AID 1457, 2008. CHO-M1 cells, IP1 TR-FRET (IP-One), carbachol + lithium. Potency, µM (titrated, usually from 59.4 µM), for the others: top-dose activity, negative = IMPase inhibition, hits mostly inhibitors;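 also: IP1 builds up when IMPase is blocked and the TR-FRET signal falls; plate controls were basal vehicle for no effect and high inhibitor control for full effect; nearly all actives have a fitted effect of over 50% in size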
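CHO cells stably expressing M1 receptor (2000/well, cultured 16–30 h) treated 30 min at 37C with compound plus low lithium. Cytosolic IP1 by TR-FRET (665/620 ratio and 620 channel) after 10 min lysis; AC50 by Hill fit.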
Starred values were filed as active, the others as inactive; ? = inconclusive; . = no result shown; [ ] = dose if it differs, or a comment. Unless noted, calls follow the shape of the dose curve; as a rule, active = well fitted curve in the direction sought with a large enough effect; inconclusive = small, poorly fitted or top-dose-only effect, or another doubt; inactive = no such curve, though single readings can be large; an effect the other way counts as inactive or inconclusive. Potency is read from the fitted curve at half-maximal effect.

SMILES	Epigenetic reg	KAT2A inh	NPSR antagonist	Sfp inh	KDM4E inh	IMPase Li inh
CNC(=S)N1N=C(c2ccc(Br)cc2)CC1c1ccc(OC)cc1 (stereo unspecified)	-1.3%	-5.0%	-26.5%	44.7µM*	?	-1.4%
C[N+]12CCCC[C@@H]1CCC(=C(c1cccs1)c1cccs1)C2 (stereo partly specified)	.	6.2%	.	-4.8%	.	.
O=C(CSc1oc(-c2cccs2)nc1S(=O)(=O)c1ccccc1)Nc1ccc(F)cc1	4.6%	1.5%	.	.	.	.
CC(=O)c1cc(C(=O)c2ccccc2)sc1Nc1ccccc1	-2.2%	-9.9%	-18.3%	79.4µM*	?	13.3%
NCC(=O)Nc1ccccc1	.	.	.	.	.	-2.0%
CC1C/C(=C/c2ccccn2)C(=O)/C(=C/c2ccccn2)C1 (stereo unspecified)	0.9%	2.2%	?	44.7µM*	?	10.4%
Cc1cc(=O)[nH]c(N/N=C/c2c[nH]c3ccccc23)n1	0.0%	-12.8%	-3.1%	28.2µM*	5.8%	.
CN1/C(=C/C2CC(=O)N(c3ccc([N+](=O)[O-])cc3)C2=O)C(C)(C)c2ccccc21 (stereo unspecified)	18.3%	-12.7%	-16.3%[46.1 µM]	44.7µM*	-13.2%	38.3%[38.3 µM]
CCOC(=O)C1=C(C)N(c2ccc(C)cc2)C(=O)/C1=C\c1ccc(O)c(OC)c1	0.0%	?	-56.8%	44.7µM*	2.24µM*	.
O=C1C(c2[nH]c3ccc(S(=O)(=O)O)cc3c2O)=Nc2ccc(S(=O)(=O)O)cc21	1.5%	8.9%	.	22.4µM*	.	154.1%
CN1CCN(c2ncc3nc(-c4cccs4)c(=O)n(CCc4ccccc4)c3n2)CC1	.	-8.7%	.	-26.1%	.	6.5%
CCC(C)NC(=O)CSc1nc2cc3c(cc2c(=O)n1Cc1ccc(C(=O)NCCc2ccc(OC)c(OC)c2)cc1)OCO3 (stereo unspecified)	11.2µM*	-4.1%	.	.	.	.
CC1=C(C)C(=O)N(c2ccccn2)C1=O	0.7%	-2.7%	11.8%[46.1 µM]	18.3%	-1.3%	5.9%[38.3 µM]
COc1ccc(/C=C2\SC(=S)N(C(C(=O)O)c3ccccc3)C2=O)c(OC)c1 (stereo unspecified)	1.3%	-14.3%	-40.9%	70.8µM*	2.2%	.
CCc1nc(N[C@@H](Cc2c[nH]c3ccccc23)C(=O)O)c2oc3ccccc3c2n1	-1.0%	-0.5%	-11.6%[46.1 µM]	15.2%	2.4%	-8.8%[38.3 µM]
CC(=O)OCC(=O)[C@@]1(O)CC[C@@H]2[C@H]3CCC4=CC(=O)CC[C@]4(C)[C@]3(F)[C@@H](O)C[C@@]21C	0.0%[16.9 µM]	?	.	8.5%	2.0%[25.5 µM]	4.0%
CCOC(=O)c1sc(N)c(C(=O)Nc2ccc(C)cc2C)c1C	-0.2%	.	.	.	.	.
NC(CSS(=O)(=O)O)=NCCC12CC3CC(CC(O)(C3)C1)C2	0.0%	-0.6%	9.7%	50.1µM*	-5.6%	1.1%
Cc1cc(F)ccc1NCc1ccccc1-c1nnc(-c2ccccc2Cl)o1	0.0%	-5.4%	.	.	.	.
CCOc1cccc(-c2nnc(SCC(=O)Nc3ccc(OC)c(OC)c3)n2N)c1	-1.0%	-3.1%	-19.4%[46.1 µM]	-11.5%	5.7%	1.2%[38.3 µM]
O=C1CC(Sc2nnnn2-c2ccccc2)C(=O)N1c1cccc(Cl)c1 (stereo unspecified)	-4.1%	0.2%	?	12.6µM*	-2.7%	9.9%[38.3 µM]
CCOC(=O)c1cnc(-n2nc(C)cc2C)nc1Nc1ccc(C)cc1	0.9%	-9.9%	1.26µM*	2.4%	7.1%	1.3%
O=C1[C@H]2[C@H]3[C@H](O)[C@H](O)C/C(=N/OC[C@@H](O)COCc4ccco4)[C@@H]3CC[C@@H]2C(=O)N1C1CCCCC1	1.1%[10.1 µM]	.	.	-0.4%	.	.
COc1ccc(C(=O)/C=C/C(=O)N(CC(=O)NC2CCCCC2)CC2CCCO2)c(O)c1 (stereo unspecified)	?	2.4%	?	3.16µM*	?	30.5%
COc1ccc(C[C@@H]2CN3C(=NC[C@@H]3Cc3ccc(O)cc3)N2C[C@H](C)NC(=O)CCC2CCCCC2)cc1	-1.1%	-2.2%	-11.1%	79.4µM*	-9.4%	.
CCOC(=O)C1OC1C(=O)NC(CC(C)C)C(=O)NCCC(C)C (stereo unspecified)	0.8%	-13.7%	.	14.3%	.	6.5%
CCC(C)NC(=O)c1sc2nc(C)c(C(=O)Nc3ccc(C)cc3C)c(-c3ccc(NC(C)=O)cc3)c2c1N (stereo unspecified)	-0.6%	?	.	.	.	.

High-throughput results as filed in PubChem BioAssay.
